Compounds with a hit are over-represented: about 2.8% of the library has one in this group of screens.
TGFb SMAD3 inh: inhibitors of TGF-b signaling | HepG2 CAGA-GFP TGF-b/SMAD3 reporter, GFP fluorescence, 18 h; TGF-beta stimulated, 500 pg/mL final | Potency, µM (highest dose often 46.1 µM), most hits filed as inhibitors | 1.2% of 410,000 active; also: nearly all actives have a fitted effect of over 65% in size
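Smad-responsive CAGA-GFP expression was quantified in HEPG2 cells exposed to compounds and 500 pg/mL final TGF-beta for 18 h at 37 degrees C; unstimulated wells defined full inhibition.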
Six1-Eya2 blk: inhibitors of human Six1/Eya2 interaction; Q15475+O00167; AlphaScreen GST-Six1/His-Eya2 binding, biochemical; active compounds read low; activity change, % (no concentration beside the values); 0.56% of 360,000 active; AID 651725; in the data active = activity change below about -65%; inconclusive = mostly about -30% to -63%
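GST-Six1 + His-Eya2 (5X stock: 250/500 nM); Tris pH 8.0, 300 mM NaCl, 0.05% BSA, 0.02% Tween 20; GSH donor/Ni acceptor beads; 1 h 37 °C dark; AlphaScreen readout.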
CtBP-E1A blk: blocks the CtBP interaction with E1A; activity change, % (no concentration beside the values); AlphaScreen GST-E1A/His-CtBP binding, 1536-well; active compounds read low; 0.49% of 340,000 active; in the data active = activity change below about -65%; inconclusive = mostly about -30% to -63%
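GST-E1A and His-tagged CtBP (125 nM each as 5X stock) were preincubated with pin-transferred compound for 2 h at 37 °C in the dark, then glutathione donor and nickel acceptor beads were added for 1 h before AlphaScreen reading.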
ATXN2 expr inh: reduces ATXN2 reporter expression in HEK-293 cells; 0.72% of 360,000 active; HEK-293 ATXN2-luciferase reporter, luminescence, 24 h; AID 1745845; Potency, µM (top dose mostly 57 µM), most hits filed as inhibitors; also: nearly all actives have a fitted effect of over 55% in size
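qHTS (up to 57 uM final) was run with 24 h compound exposure of reporter cells at 37 °C. Each well was multiplexed: SteadyGlo luminescence measured ATXN2-luciferase expression after a fluorogenic Gly-Phe-AFC viability readout (25 uM final).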
S2 tox: reduces viability in counter-screen for ATXN expression inhibitors. 0.49% of 400,000 active. S2 cells (HEK-293 line with an ATXN2-luciferase reporter) viability, CellTiter-Fluor protease fluorescence, 24 h. Potency, µM (titrated, usually from 56.7 µM), hits mostly cytotoxic; also: nearly all actives have a fitted effect of over 40% in size
HepG2 tox-1: kills HepG2 cells in TGF-b inhibitor counter-screen; HepG2 CAGA-GFP viability, ATP luminescence, 18 h; Potency, µM (series often up to 46.1 µM), actives largely listed as cytotoxic; 0.76% of 410,000 active; AID 588856
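HepG2 CAGA-GFP cells (1000/well, DMEM with 1% FBS) received compound, then TGF-beta at 500 pg/mL final, and were incubated 18 hours at 37 degrees C. Viability was read by CellTiter-Glo luminescence. Media-only wells were set as complete cell-killing and DMSO as no toxicity.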
TGFb confirm: confirmation of TGF-b signaling inhibitors in HepG2 reporter cells | shares compounds with TGFb SMAD3 inh | HepG2 CAGA-GFP TGF-b reporter, GFP fluorescence, 18 h; cells stimulated with TGF-beta, 500 pg/mL | Potency, µM (doses to about 46.1 µM), hits mostly inhibitors | 63% of 1,600 active; also: nearly all actives have a fitted effect of over 65% in size
HepG2 tox-2: toxic to HepG2 cells in TGF-b counterscreen; shares compounds with TGFb SMAD3 inh; HepG2 CAGA-GFP viability, ATP luminescence, 18 h; cells stimulated with TGF-beta, 500 pg/mL; Potency, µM (titrated, usually from 46.1 µM), actives largely listed as inhibitors; 27% of 1,600 active; also: nearly all actives have a fitted effect of over 70% in size
TGFb CCL64 inh: orthogonal confirmation of TGF-b inhibitors in CCL64 cells | 41% of 1,600 active | shares compounds with TGFb SMAD3 inh | CCL64 CAGA-GFP reporter, TGF-b stimulated, GFP fluorescence, 18 h | Potency, µM (doses to about 46.1 µM), usual class: inhibitors; also: nearly all actives have a fitted effect of over 65% in size
TGFb COP inh: blocks TGF-b signaling in HepG2 COP reporter; HepG2 COP-GFP TGF-b reporter, GFP fluorescence, 18 h; cells stimulated by added recombinant TGF-beta; AID 720537; Potency, µM (top dose mostly 46.1 µM), actives largely listed as inhibitors; 3% of 1,600 active; shares compounds with TGFb SMAD3 inh; also: nearly all actives have a fitted effect of over 70% in size
A number is an active result; - = inactive; ? = inconclusive; . = no result given. Unless noted, calls follow the shape of the dose curve; as a rule, active = well fitted curve in the direction sought with a large enough effect; inconclusive = small, poorly fitted or top-dose-only effect, or another doubt; inactive = no such curve, though single readings can be large; an effect the other way counts as inactive or inconclusive.

SMILES | TGFb SMAD3 inh | Six1-Eya2 blk | CtBP-E1A blk | ATXN2 expr inh | S2 tox | HepG2 tox-1 | TGFb confirm | HepG2 tox-2 | TGFb CCL64 inh | TGFb COP inh
CN1CCC[C@H]1CCNc1ccc2c(=O)c3ccccc3n(C)c2c1 | 15.8µM | - | - | ? | . | - | ? | ? | 20.6µM | -
CC(C)OCCCNC(=O)CCCn1c(SCC(=O)c2ccc(F)cc2)nc2c(sc3ccccc32)c1=O | - | . | . | . | . | - | . | . | . | .
COc1ccc(C2=Nn3c(nnc3-c3ccc(OC)cc3)SC2)cc1 | ? | - | - | - | - | - | . | . | . | .
O=S(=O)(c1ccc2ccccc2c1)N1CCN(C2CCN(Cc3ccccc3)CC2)CC1 | - | - | - | - | - | - | . | . | . | .
CCOC(=O)N(C)c1c(CC)nc2c(OCc3ccc(C(F)(F)F)cc3)cccn12 | ? | - | - | ? | - | - | ? | - | - | -
Cc1nc(NCc2ccco2)c2c(C)c(C)sc2n1 | 7.9µM | - | - | 11µM | ? | - | 8.2µM | 5.2µM | - | -
COc1cccc(-c2nc(N3CCCCC3)c3ccccc3n2)c1O | 11µM | - | - | - | - | - | 18µM | ? | ? | -
Cc1ccc(-n2cnnn2)cc1S(N)(=O)=O | - | . | . | - | - | - | . | . | . | .
O=C(NCc1cccnc1)c1cc(Sc2cccc(Cl)c2)nc2ccccc12 | 11µM | - | - | - | - | - | ? | - | ? | -
Cc1cc(Br)ccc1NC(=O)C(NS(=O)(=O)c1cccs1)c1ccccc1 (stereo not drawn) | ? | . | . | - | - | - | . | . | . | .
Cc1ccc(S(=O)(=O)N2CCN(C(=O)c3ccccc3Cc3ccccc3)CC2)c(C)c1 | 11µM | - | - | - | - | - | 16µM | ? | ? | -
O=C1N[C@@H](c2ccccc2)COC(=O)[C@@H](Cc2ccc(F)cc2)C/C=C\C[C@H]1CC(=O)N(CCO)Cc1ccccc1 | ? | - | - | ? | ? | - | . | . | . | .
O=C1Cc2c([nH]c3ccc(Br)cc23)-c2ccccc2N1 | 2.82µM | - | - | - | ? | - | 0.92µM | 3.66µM | 2.91µM | -
CN(CCCC1CCCC1)C(=O)c1cc(COc2ccc(F)cc2F)on1 | 10µM | - | - | - | - | - | 21µM | ? | 26µM | -
COc1ccc(/C=C/C(=O)c2cc(F)ccc2OC(=O)c2ccccc2)cc1OC | 8.9µM | - | - | - | ? | - | ? | - | ? | -
COc1cccc(NC(=O)C(=O)NCC(c2ccco2)N2CCc3ccccc3C2)c1 (stereo not drawn) | - | - | - | - | - | - | . | . | . | .
COc1ccc(CNC(=O)c2nc(S(=O)(=O)Cc3ccccc3)ncc2Cl)cc1 | 6.3µM | - | . | . | 18µM | 13µM | 3.7µM | 16µM | 2.3µM | ?
CN1CCN(c2nc(-c3ccc(Cl)s3)cs2)CC1 | - | - | - | - | - | - | . | . | . | .

High-throughput results deposited in PubChem BioAssay by National Center for Advancing Translational Sciences (NCATS).
